Drawing on PubChem BioAssay (NCATS), this text covers Potency for 40 molecules.

Results filed as inconclusive are left out. Entries that show only a call come without a potency. The source made the active and inactive calls. Calls follow the shape of the dose curve; as a rule, active = well fitted inhibition curve with a large enough effect; inconclusive = small, poorly fitted or top-dose-only effect; inactive = no such curve, though single readings can be large or run the other way.
Potency is read from the fitted curve at half-maximal effect.

This experiment can be described thus: Primary qHTS for inhibitors of nuclear receptor binding SET domain protein 2 (NSD2) in an RCH-ACV wild type WT cells (2C) (AID 1645877). Also: nearly all actives have a fitted effect of over 70% in size. Particulars: RCH-ACV (leukaemia line) NSD2 WT (2C) viability, CellTiter-Glo, 72 h; series mostly up to 44.9 µM. The source says:
Assay Provider: Jonathan D. Licht, MD
University of Florida College of Medicine, Gainesville, FL
Mutations in epigenetic regulators are common in relapsed pediatric acute lymphoblastic leukemia (ALL). Here, we uncovered the mechanism underlying the relapse of ALL driven by an activating mutation of the NSD2 histone methyltransferase (p.E1099K). […] Correction of this mutation restored glucocorticoid sensitivity. The transcriptional response to glucocorticoids was blocked in NSD2 mutant cells due to depressed glucocorticoid receptor (GR) levels and the failure of glucocorticoids to autoactivate GR expression. […] Pre-treatment of NSD2 p.E1099K cell lines and PDX samples with PRC2 inhibitors reversed glucocorticoid resistance in vitro and in vivo.
High-throughput drug screening of isogenic RCH-ACV cell lines was performed at the National Center for Advancing Translational Science (NCATS), National Institutes of Health as previously described (1). Briefly, isogenic RCH-ACV NSD2 p.E1099K mutant (9B) and WT cells (2C) were plated at 500 cells/well in a 1536-well plate with a 72-hour incubation with compounds prior to addition of CellTiter-Glo to assess cell viability. NCATS libraries screened include: NPC, MIPE 5.0, Kinase and NPACT. To determine compound activity in the qHTS assay, the concentration-response data for each sample was plotted and modeled by a four-parameter logistic fit yielding IC50 and efficacy (maximal response) values. The area under the curve (AUC) of the dose-response curve ensures both efficacy (magnitude of cell killing) and potency (concentration that elicits cell killing) are accounted for in the analysis of activity.
1. Tobie D Lee, Olivia W Lee, Kyle R Brimacombe, Lu Chen, Rajarshi Guha, Sabrina Lusvarghi, Bethilehem G Tebase, Carleen Klumpp-Thomas, Robert W Robey, Suresh V Ambudkar, Min Shen, Michael M Gottesman, Matthew D Hall. A High-Throughput Screen of a Library of Therapeutics Identifies Cytotoxic Substrates of P-glycoprotein. Mol Pharmacol. 2019, Nov;96(5):629-640.
In general terms: Quantitative high-throughput screening tests each substance at several concentrations.
Consider `CN1C[C@@H](NS(=O)(=O)N(C)C)C[C@@H]2c3cccc4c3c(cn4C)C[C@H]21`, for which the Potency result is “inactive”.
To `COc1ccc2c(C(=O)c3ccc(Cl)cc3)c(C)n(CC(=O)O)c2c1` belongs “inactive”; to `CCCOC(=O)Cc1ccc(OCC(=O)N(CC)CC)c(OC)c1`, “inactive”; to `COc1cc(CC(C)N)c(OC)cc1Br` (stereo not given), 8.96 µM (active).
Take `C[C@]12Cc3nonc3C[C@@H]1CC[C@@H]1[C@@H]2CC[C@@]2(C)[C@H]1CC[C@]2(C)O`: the Potency is 21.1 µM (active).
Next, `CCOC(=O)c1ncn2c1CN(C)C(=O)c1c(I)cccc1-2`: “inactive”; `O=C(O)c1nn(Cc2ccc(Cl)cc2Cl)c2ccccc12`: “inactive”; `CCOC(=O)C(c1c(O)c2ccccc2oc1=O)c1c(O)c2ccccc2oc1=O`: “inactive”.
Turning to `C=CCN1CC[C@]23CCCC[C@H]2[C@H]1Cc1ccc(O)cc13`, the Potency entry is “inactive”.
Next, `NC(=O)CN1CCCC1=O`: “inactive”; `O=c1n(Cl)c(=O)n(Cl)c(=O)n1Cl`: “inactive”.
Next, `C[N+]1(CCC(C(N)=O)(c2ccccc2)c2ccccc2)CCCCC1`: “inactive”; `NC1(c2ccccc2)CCCCC1`: 24.1 µM (active); `COc1ccc2c3c1O[C@H]1[C@@H](O)C=C[C@H]4[C@@H](C2)N(C)CC[C@@]341`: 6.72 µM (active).
To `CCOC(=O)NC(C)(C)Cc1ccc(Cl)cc1` belongs “inactive”; to `CC(C)NCC(O)c1ccc(N)c(C#N)c1` (stereo not given), “inactive”.
Turning to `CCC1(c2ccccc2)CCC(=O)NC1=O` (stereo not given), the Potency entry was “inactive”.
To `CCCC[N+]1(C)[C@@H]2CC(OC(=O)[C@H](CO)c3ccccc3)C[C@H]1[C@@H]1O[C@@H]12` (stereo not given in full) belongs “inactive”; to `CCC(=O)OC1(c2ccccc2)CCN(C)CC1`, “inactive”; to `O=c1[nH]c2cc(Cl)ccc2n1C1CCNCC1`, “inactive”.
Next, `Cc1nnc2n1-c1sc(CCC(=O)N3CCOCC3)cc1C(c1ccccc1Cl)=NC2`: “inactive”; `CCOC(C(=O)OCCN(C)C)(c1ccccc1)c1ccccc1`: “inactive”.
To `C[C@]12CC[C@H]3[C@@H](CCC4=CC(=O)CC[C@@]43C)[C@@H]1CC[C@@H]2C(=O)O` belongs “inactive”; to `COP(=O)(OC)C(O)C(Cl)(Cl)Cl` (stereo not given), “inactive”; to `ClCc1cccc(Cl)c1`, “inactive”.
Consider `CC1Sc2c(C(=O)O)c(=O)c3cc(F)c(N4CCNCC4)cc3n21` (stereo not given), for which the Potency result was “inactive”.
To `C=CC[C@]1(O)CC[C@H]2[C@@H]3CCC4=CC(=O)CCC4=C3C=C[C@@]21C` belongs 23.7 µM (active); to `CN1C(=O)CN=C(c2ccccc2)c2cc(Cl)ccc21`, “inactive”.
To `C[C@H]1C(=O)O[C@@H]2CCN3CC=C(COC(=O)[C@](C)(O)[C@]1(C)O)[C@H]23` belongs 23.7 µM (active); to `CCOC(=O)c1cncn1C(C)c1ccccc1` (stereo not given), “inactive”; to `CC#C[C@]1(O)CC[C@H]2[C@@H]3C[C@H](C)C4=CC(=O)CC[C@]4(C)[C@H]3CC[C@@]21C`, 15 µM (active).
For the molecule `CCC1(c2cccc(O)c2)CCCCN(C)C1` (stereo not given), the Potency entry was “inactive”.
Next, `O=C(O)Cc1ccccc1`: “inactive”; `COc1cc(CC#N)cc(OC)c1OC`: “inactive”; `CCO[C@H]1O[C@@H]2OC3(C)CC[C@H]4[C@H](C)CC[C@@H]([C@H]1C)[C@@]24OO3`: 3.35 µM (active).
To `CCOC(=O)NC(O)C(Cl)(Cl)Cl` (stereo not given) belongs “inactive”.
To `COC(=O)C1=CCCN(C)C1` belongs “inactive”; to `Cc1ccc([N+](=O)[O-])[c]2c1[O][Hg]2`, 0.168 µM (active); to `CN1C(=O)[C@@H](NC(=O)c2cc3ccccc3[nH]2)N=C(c2ccccc2)c2ccccc21`, “inactive”.
In the case of `COc1ccc(OC)c(CC(C)N)c1` (stereo not given), the Potency entry was “inactive”.
